“And” between values parts separate entries of the source, which are not always exact repeats. Equal values may be shown once. About 79,000 compounds went through this panel and 15% of them were active in at least one assay; those are over-represented in the sample as a whole. Unmarked numbers belong to inactive results. The source made the active and inactive calls. Rule as the data show it: active = growth inhibition above about 70%; inactive = the rest.
Tests used:
[1] = NCI Yeast Anticancer Drug Screen. Data for the rad50 strain (AID 155);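 also: 0% = growth of vehicle-only cultures of the same strain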; settings: S. cerevisiae rad50 strain growth inhibition, stronger effect = higher value; at 50.0 µM unless noted
Summary of the method: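 Growth of the mutant yeast was measured after compound exposure and referenced to vehicle-treated cultures.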

[2] = NCI Yeast Anticancer Drug Screen. Data for the mec2-1 strain (AID 157); settings: S. cerevisiae mec2-1 strain, stronger effect = higher value; at 50.0 µM unless noted
Summary of the method: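 Readout is yeast growth inhibition, normalised to vehicle-treated controls, in the mec2-1 strain exposed to compound.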

[3] = NCI Yeast Anticancer Drug Screen. Data for the sgs1 mgt1 strain (AID 161);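 also: 0% = growth of cultures given vehicle only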; settings: S. cerevisiae sgs1 mgt1 strain, stronger effect = higher value; at 50.0 µM unless noted
Summary of the method: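 Percent growth inhibition was derived by comparing compound-exposed mutant yeast with vehicle-exposed cultures. The strain carries alterations in DNA damage repair.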

[4] = NCI Yeast Anticancer Drug Screen. Data for the cln2 rad14 strain (AID 165);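 also: 0% = growth equal to vehicle treated cultures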; settings: S. cerevisiae cln2 rad14 strain, stronger effect = higher value; at 50.0 µM unless noted
Summary of the method: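 Relative to vehicle controls, growth inhibition of compound-treated cln2 rad14 yeast was recorded.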

[5] = NCI Yeast Anticancer Drug Screen. Data for the bub3 strain (AID 167); settings: S. cerevisiae bub3 mutant strain, stronger effect = higher value; at 50.0 µM unless noted
Summary of the method: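 Whole-cell yeast assay. The mutant strain was incubated with compounds, and growth inhibition was determined by comparison with vehicle-treated cells.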

[6] = NCI Yeast Anticancer Drug Screen. Data for the mlh1 rad18 strain (AID 175); settings: S. cerevisiae mlh1 rad18 strain growth inhibition, stronger effect = higher value; at 50.0 µM unless noted
Summary of the method: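 Test agents were incubated with a yeast strain of defined genotype (DNA damage repair defect). Inhibition of growth was derived by comparison with vehicle-exposed cultures.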

## CC(=O)C1=CCCCC1
[1]
  growth inhibition: 6.1%
[2]
  growth inhibition: -2.8%
[3]
  growth inhibition: -3.3%
[4]
  growth inhibition: 11.7%
[5]
  growth inhibition: 14.7%
[6]
  growth inhibition: -7.8%

## NC(=O)N/N=C/c1ccc([N+](=O)[O-])cc1
[1]
  growth inhibition: 7.35%
[2]
  growth inhibition: -2.6%
[3]
  growth inhibition: -6.55%
[4]
  growth inhibition: -24.1%
[5]
  growth inhibition: 15.9%
[6]
  growth inhibition: -4.2%

## CCc1ccc2c(c1)C(=O)c1ccccc1C2=O
[1]
  growth inhibition: 4%
[2]
  growth inhibition: 21.8%
[3]
  growth inhibition: 11.1%
[4]
  growth inhibition: -9.5%
[5]
  growth inhibition: 25.7%
[6]
  growth inhibition: 26.6%

## COc1ccc(N=C=Nc2ccc(OC)cc2)cc1
[1]
  growth inhibition: -1.45%
[2]
  growth inhibition: -15%
[3]
  growth inhibition: 4.15%
[4]
  growth inhibition: 9.6%
[5]
  growth inhibition: -10.2%
[6]
  growth inhibition: -13.6%

## O=C1c2ccccc2C(=Cc2cccc([N+](=O)[O-])c2)c2ccccc21
[1]
  growth inhibition: 15.6%
[2]
  growth inhibition: 18.4%
[3]
  growth inhibition: -6.35%
[4]
  growth inhibition: 9.75%
[5]
  growth inhibition: 4.2%
[6]
  growth inhibition: 0.6%

## Brc1cc(Br)cc(CN2CCOCC2)c1
[1]
  growth inhibition: 34%
[2]
  growth inhibition: 15.1%
[3]
  growth inhibition: 49.6%
[4]
  growth inhibition: 48%
[5]
  growth inhibition: 56.8%
[6]
  growth inhibition: 46.2%

## NC(=O)c1ccc(F)cc1
[1]
  growth inhibition: -42.3%
[2]
  growth inhibition: -29.6%
[3]
  growth inhibition: -7.7%
[4]
  growth inhibition: -16.1%
[5]
  growth inhibition: -18.2%
[6]
  growth inhibition: -10.5%

## Cc1ccc(OCC(=O)O)c(Cl)c1
[1]
  growth inhibition: -1.9%
[2]
  growth inhibition: -1.9%
[3]
  growth inhibition: 0.65%
[4]
  growth inhibition: -22.4%
[5]
  growth inhibition: 17.4%
[6]
  growth inhibition: 2.3%

## Cc1cccc(OC(=O)NC2CCCCC2)c1
[1]
  growth inhibition: 3.5%
[2]
  growth inhibition: -4.25%
[3]
  growth inhibition: -13.2%
[4]
  growth inhibition: -72.3%
[5]
  growth inhibition: 6.5%
[6]
  growth inhibition: -13.3%

## CC(Oc1ccc(OCC2CCCCC2)cc1)C(=O)N(CCO)CCO (stereo unspecified)
[1]
  growth inhibition: 21.2%
[2]
  growth inhibition: -19.9%
[3]
  growth inhibition: 25.6%
[4]
  growth inhibition: 11.9%
[5]
  growth inhibition: -43.4%
[6]
  growth inhibition: 6.65%

## CCCCCO.CCCCCO.CCCCCO.CCCCCO.[Ti]
[1]
  growth inhibition: 3.45%
[2]
  growth inhibition: -33%
[3]
  growth inhibition: -3.3%
[4]
  growth inhibition: 8.55%
[5]
  growth inhibition: -20%
[6]
  growth inhibition: -1.65%

## O=c1[nH]c2nc3ccccc3c(=O)n2nc1Cc1ccccc1
[1]
  growth inhibition: -15.7%
[2]
  growth inhibition: -19.6%
[3]
  growth inhibition: -8.6%
[4]
  growth inhibition: -2.05%
[5]
  growth inhibition: -13.3%
[6]
  growth inhibition: 0.7%

## Cc1cc2nncn2c2ccccc12
[1]
  growth inhibition: 9.15%
[2]
  growth inhibition: -3.55%
[3]
  growth inhibition: -2.9%
[4]
  growth inhibition: -12.3%
[5]
  growth inhibition: 1.2%
[6]
  growth inhibition: 11.2%

## Cc1ccc(CC2CC(=O)NC2=O)cc1 (stereo unspecified)
[1]
  growth inhibition: 13.6%
[2]
  growth inhibition: -2.95%
[3]
  growth inhibition: 22.1%
[4]
  growth inhibition: 2.15%
[5]
  growth inhibition: 10.5%
[6]
  growth inhibition: -3.8%

## CC(=O)C12C[C@](C#N)(N3CCCCCC3)C1C=Cc1ccccc12 (stereo partly specified)
[1]
  growth inhibition: -56%
[2]
  growth inhibition: -29.6%
[3]
  growth inhibition: -46.1%
[4]
  growth inhibition: -51.5%
[5]
  growth inhibition: -21.5%
[6]
  growth inhibition: -56.4%

## CCCN(CCC)CC(O)c1ccc(Cl)c2ccccc12 (stereo unspecified)
[1]
  growth inhibition: 1.85%
[2]
  growth inhibition: -30.1%
[3]
  growth inhibition: 21.1%
[4]
  growth inhibition: -35.3%
[5]
  growth inhibition: -17.9%
[6]
  growth inhibition: -9.55%

## O=C(NC1(Sc2ccccc2)CC1)c1ccc(Cl)cc1
[1]
  growth inhibition: 17.8%
[2]
  growth inhibition: 6.8%
[3]
  growth inhibition: 8.9%
[4]
  growth inhibition: 20.6%
[5]
  growth inhibition: 13.8%
[6]
  growth inhibition: 18.9%

## COc1cc(C2c3cc4c(cc3OC3(O)CCCC23)OCO4)cc(OC)c1OC (stereo unspecified)
[1]
  growth inhibition: -0.85%
[2]
  growth inhibition: 3.55%
[3]
  growth inhibition: 2.45%
[4]
  growth inhibition: -25.1%
[5]
  growth inhibition: 3.15%
[6]
  growth inhibition: -2.25%

## CC(=O)NC(CCC(=O)O)C(=O)O (stereo unspecified)
[1]
  growth inhibition: -0.55%
[2]
  growth inhibition: -14.9%
[3]
  growth inhibition: -7.15%
[4]
  growth inhibition: -6.2%
[5]
  growth inhibition: -20.1%
[6]
  growth inhibition: -1.6%

## CC1=NN(C(=O)Cc2ccccc2)C(=O)/C1=C\C=C\c1ccccc1
[1]
  growth inhibition: 11.3%
[2]
  growth inhibition: -28.2%
[3]
  growth inhibition: -20.6%
[4]
  growth inhibition: -9.2%
[5]
  growth inhibition: -15.2%
[6]
  growth inhibition: -7.85%

## CC1CCCN1CCOC(=O)C(c1ccccc1)C1CCCC1 (stereo unspecified)
[1]
  growth inhibition: -4.65%
[2]
  growth inhibition: 35.5%
[3]
  growth inhibition: 32.1%
[4]
  growth inhibition: -4.7%
[5]
  growth inhibition: 3.3%
[6]
  growth inhibition: 11.2%

## CCCCCCCCCCCCCCCCCCCCCCCCCCBr
[1]
  growth inhibition: 0.85%
[2]
  growth inhibition: 0.8%
[3]
  growth inhibition: 9.7%
[4]
  growth inhibition: -9.95%
[5]
  growth inhibition: 10.4%
[6]
  growth inhibition: 11.7%

## CC1CCC2C(=O)OC(=O)C2C1 (stereo unspecified)
[1]
  growth inhibition: 6.2%
[2]
  growth inhibition: -10.2%
[3]
  growth inhibition: 11.6%
[4]
  growth inhibition: 23.6%
[5]
  growth inhibition: 18.4%
[6]
  growth inhibition: 4.7%

## CC1=CCC2C(C)(C)CCCC2(C)C1COC1OC(OCC2C(C)=CCC3C(C)(C)CCCC23C)C2C1=CCC1C(C)(C)CCCC21C (stereo unspecified)
[1]
  growth inhibition: 90% (active)
[2]
  growth inhibition: 89.2% (active)
[3]
  growth inhibition: 84.1% (active)
[4]
  growth inhibition: 89.6% (active)
[5]
  growth inhibition: 89.2% (active)
[6]
  growth inhibition: 88% (active)

## CCOC(=O)CN(Cn1cncn1)Cn1cncn1
[1]
  growth inhibition: 26%
[2]
  growth inhibition: 5.55%
[3]
  growth inhibition: 22.2%
[4]
  growth inhibition: -30.2%
[5]
  growth inhibition: -43.4%
[6]
  growth inhibition: 10.8%

## CN(C)C1=CC(=S)NC(c2ccccc2)C1 (stereo unspecified)
[1]
  growth inhibition: -2.35%
[2]
  growth inhibition: -16.1%
[3]
  growth inhibition: -3.7%
[4]
  growth inhibition: -11.8%
[5]
  growth inhibition: -15%
[6]
  growth inhibition: -0.55%

## CCCNC(=O)Oc1ccccc1C(=O)NCO
[1]
  growth inhibition: -3.5%
[2]
  growth inhibition: 0.4%
[3]
  growth inhibition: -9.35%
[4]
  growth inhibition: -14.1%
[5]
  growth inhibition: 16.8%
[6]
  growth inhibition: -6.4%

## CCCCCCCCCc1cc(=O)c2c(O)cccc2o1
[1]
  growth inhibition: -25.8%
[2]
  growth inhibition: -30.6%
[3]
  growth inhibition: -11%
[4]
  growth inhibition: -20.1%
[5]
  growth inhibition: 18.6%
[6]
  growth inhibition: -22.4%

## CCOC(=O)c1[nH]cc(C(=O)O)c1C
[1]
  growth inhibition: 15.3%
[2]
  growth inhibition: 0.15%
[3]
  growth inhibition: 6.05%
[4]
  growth inhibition: -44.7%
[5]
  growth inhibition: 1.25%
[6]
  growth inhibition: 17.2%

## CCOC(CC(=O)NCCNC(C)=O)OCC
[1]
  growth inhibition: 38%
[2]
  growth inhibition: 4.6%
[3]
  growth inhibition: 7.2%
[4]
  growth inhibition: 2.05%
[5]
  growth inhibition: 18.4%
[6]
  growth inhibition: 43.1%

## CC(=O)Nc1ccc(S(=O)(=O)NC(C)=O)cc1
[1]
  growth inhibition: -5.8%
[2]
  growth inhibition: -8.75%
[3]
  growth inhibition: -2.7%
[4]
  growth inhibition: -20.4%
[5]
  growth inhibition: 6.7%
[6]
  growth inhibition: 12.6%

## O=C1C2CCC2C(=O)N1c1ccc2ccccc2c1 (stereo unspecified)
[1]
  growth inhibition: -38.5%
[2]
  growth inhibition: -1%
[3]
  growth inhibition: 0.35%
[4]
  growth inhibition: -17.9%
[5]
  growth inhibition: 12.6%
[6]
  growth inhibition: 6.75%

## O=C1CN(c2cccc(Cl)c2)C(=O)CN1/N=C/c1ccco1
[1]
  growth inhibition: 18.9%
[2]
  growth inhibition: -14.5%
[3]
  growth inhibition: 18%
[4]
  growth inhibition: 12.7%
[5]
  growth inhibition: 23.8%
[6]
  growth inhibition: 22.1%

## O=C(OCC(OC(=O)c1ccccc1)C(OC(=O)c1ccccc1)C(OC(=O)c1ccccc1)c1cnn(-c2ccccc2)n1)c1ccccc1 (stereo unspecified)
[1]
  growth inhibition: 0.55% and 30.4%
[2]
  growth inhibition: 3.85% and 38.2%
[3]
  growth inhibition: -6.45% and 58.4%
[4]
  growth inhibition: -13.4% and 47.3%
[5]
  growth inhibition: -0.85% and 42.1%
[6]
  growth inhibition: 12.9% and 34.9%

## Cc1ccc(NC(=S)N2CCCC(C)C2)cc1C (stereo unspecified)
[1]
  growth inhibition: -1.15%
[2]
  growth inhibition: -9.85%
[3]
  growth inhibition: 6.15%
[4]
  growth inhibition: -7.3%
[5]
  growth inhibition: 6.15%
[6]
  growth inhibition: -23.6%

## C[C@H]1/C(=C/C(=O)OCCN(C)C)CC[C@H]2[C@H]1C(=O)C[C@H]1C(C)(C)[C@@H](O)CC[C@]21C
[1]
  growth inhibition: 1.2%
[2]
  growth inhibition: -1.75%
[3]
  growth inhibition: -0.55%
[4]
  growth inhibition: 13.8%
[5]
  growth inhibition: 15.9%
[6]
  growth inhibition: -34.1%

## CCCCCC[N+](C)(C)C
[1]
  growth inhibition: 28%
[2]
  growth inhibition: -16.3%
[3]
  growth inhibition: 2.7%
[4]
  growth inhibition: 6.75%
[5]
  growth inhibition: 31.3%
[6]
  growth inhibition: 16.2%

## COc1cc(C(=O)NO)ccc1O
[1]
  growth inhibition: -0.15%
[2]
  growth inhibition: -12.6%
[3]
  growth inhibition: -15.1%
[4]
  growth inhibition: -1.95%
[5]
  growth inhibition: -6%
[6]
  growth inhibition: -1.4%

## Cn1cc(Cc2ccccc2)c(=O)[nH]c1=O
[1]
  growth inhibition: 6.25%
[2]
  growth inhibition: -4.4%
[3]
  growth inhibition: 2.05%
[4]
  growth inhibition: -34.6%
[5]
  growth inhibition: -4.85%
[6]
  growth inhibition: 7.6%

## C/C(N)=N\O
[1]
  growth inhibition: 20.1%
[2]
  growth inhibition: 4.1%
[3]
  growth inhibition: 2.45%
[4]
  growth inhibition: 9.85%
[5]
  growth inhibition: 0.1%
[6]
  growth inhibition: 1.65%

## Cc1cc([N+](=O)[O-])cc(Br)c1N
[1]
  growth inhibition: 23.1%
[2]
  growth inhibition: 11.1%
[3]
  growth inhibition: -1.6%
[4]
  growth inhibition: 3.25%
[5]
  growth inhibition: 0.25%
[6]
  growth inhibition: 25.4%

From PubChem BioAssay (NCI)
